Source: PubChem BioAssay (The Scripps Research Institute Molecular Screening Center)
FBW7 act = human FBW7 E3 ligase activation, primary screen; Q969H0; AlphaScreen FBW7–phospho-cyclin E peptide binding, activator screen; normalized activity (activation), % at 26.1 µM; actives 0.13% (n = 650,000); in the data active = normalized activity above about 1.9%;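 also: purified mutant Fbw7 with reduced substrate affinity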
Target sequence (Q969H0 whole entry, looked up): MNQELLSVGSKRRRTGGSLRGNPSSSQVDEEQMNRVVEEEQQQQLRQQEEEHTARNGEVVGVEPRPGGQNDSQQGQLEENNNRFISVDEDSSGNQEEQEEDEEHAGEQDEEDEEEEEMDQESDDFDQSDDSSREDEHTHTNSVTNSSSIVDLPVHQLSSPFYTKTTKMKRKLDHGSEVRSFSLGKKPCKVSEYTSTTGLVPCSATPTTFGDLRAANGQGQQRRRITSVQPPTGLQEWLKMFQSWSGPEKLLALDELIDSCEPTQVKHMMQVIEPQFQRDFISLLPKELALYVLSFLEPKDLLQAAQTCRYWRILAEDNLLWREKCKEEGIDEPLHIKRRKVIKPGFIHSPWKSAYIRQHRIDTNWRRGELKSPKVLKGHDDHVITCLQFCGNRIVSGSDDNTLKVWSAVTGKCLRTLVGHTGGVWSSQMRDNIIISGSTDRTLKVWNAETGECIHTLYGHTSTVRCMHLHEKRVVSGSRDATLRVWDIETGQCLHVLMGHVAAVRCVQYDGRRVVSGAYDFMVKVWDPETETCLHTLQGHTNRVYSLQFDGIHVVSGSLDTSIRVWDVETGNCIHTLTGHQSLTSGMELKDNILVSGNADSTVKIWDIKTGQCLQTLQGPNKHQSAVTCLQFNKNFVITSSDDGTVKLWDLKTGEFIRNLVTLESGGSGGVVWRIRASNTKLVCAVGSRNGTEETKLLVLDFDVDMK
GPR151 ag = activates the human receptor GPR151; activation, % at 11.2 µM; Q8TDV0; actives 1% (n = 650,000); AID 1508602; PathHunter beta-arrestin GPR151 cells, luminescence; in the data active = activation above about 4.9%;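 also: 0% = median of compound wells and 100% = cells with positive control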
TEAD-YAP block = TEAD-YAP interaction inhibition. actives 1.4% (n = 640,000). AID 1259422. inhibition, % at 9.12 µM. HEK-TIYL cells, TEAD-Gal4/YAP UAS-luciferase luminescence; in the data active = inhibition above about 32%;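 also: 0% = median of test compound wells and 100% = reference inhibitor wells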
MITF inh = inhibitors of human MITF. AID 1259374. AlphaScreen MITF homodimerization, bead proximity signal. actives 0.91% (n = 650,000). inhibition, % at 2.6 µM; in the data active = inhibition above about 50%;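 also: 0% = vehicle wells with protein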
GPR151 conf act = human GPR151 activation, confirmation screen; GPR151 PathHunter beta-arrestin cells, luminescence, 90 min; % of EA-reagent control over plate median; 6,700 tested, under 10 active; shares compounds with GPR151 ag; activation, % at 11.2 µM;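 active = mean percent activation across replicates above the confirmation screen cutoff of 4.91%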
GPR119 counter = activates human GPR119 in a GPR151 counter-screen; shares compounds with GPR151 ag; AID 1508611; activation, % at 11.2 µM; GPR119 PathHunter beta-arrestin cells, luminescence, 90 min; 0 = compound-well median, 100 = enzyme-acceptor control; actives 0.3% (n = 6,700);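 active = mean percent activation in the counterscreen above 29.09%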;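 also: counterscreen on off-target GPR119 to flag nonselective hits from the GPR151 activator screen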
* marks the source's active call; other numbers are inactive results; · = not tested or not shown. An excerpt weighted towards active compounds, which were near 3.5% of everything screened.

SMILES	FBW7 act	GPR151 ag	TEAD-YAP block	MITF inh	GPR151 conf act	GPR119 counter
O=C(NCc1ccccc1Cl)c1nnc(-c2ccccc2)o1	0.0	5.0*	-13.6	6.0	0.4	-4.5
Nc1nc(-c2ccc(C(=O)NC3CC3)cc2)nc2c1ncn2C1CCCCC1	0.2	6.2*	-8.4	6.5	0.3	3.4
CC(=O)c1ccc(NC(=O)CSc2ccc(F)cc2)cc1	-0.1	0.4	-34.6	-0.3	·	·
Cc1nnc(NC(=O)CN2CCC(O)(c3ccc(F)cc3)CC2)s1	-0.1	6.8*	1.5	-2.3	-0.2	6.2
COc1cccc(NC(=O)C2C3C=CC4(O3)C2C(=O)N(CC2COc3ccccc3O2)C4C(=O)NC2CCCCC2)c1 (configuration not stated)	-0.1	-0.5	10.9	6.3	·	·
CCN1CCN(C(=O)CCCCn2c(=S)[nH]c3c([nH]c4ccc(OC)cc43)c2=O)CC1	-0.3	-0.7	-9.7	-262.9	·	·
O=C(Nc1nnc(N2CCCC2)s1)Nc1ccccc1Br	0.1	5.5*	-23.2	0.2	-0.4	-4.0
Cc1ccc(NC(=O)c2cc(-c3ccc(O)cc3)on2)cc1	-0.1	0.5	-18.1	6.3	·	·
COC(=O)CN1C(=O)Nc2ccc(Br)cc2C1c1ccccc1Cl (configuration not stated)	0.2	14.9*	0.5	2.1	0.5	4.1
CCC(C(=O)N1CCCCC1)n1ncn2c(cc3occc32)c1=O (configuration not stated)	0.1	5.7*	-5.8	5.7	0.0	6.0
Cc1ccc(S(=O)(=O)NN2C(=O)C3CCCCC3C2=O)cc1 (configuration not stated)	0.1	2.1	-2.8	15.2	·	·
O=C(CCc1cccs1)NCC1CCC2(CCN(C(=O)c3ccc(F)cc3)CC2)O1 (configuration not stated)	-0.6	0.3	-2.4	-0.7	·	·
O=C(NC(=S)Nc1ncccn1)c1cc2ccccc2oc1=O	0.0	-0.7	-7.7	1.7	·	·
Cc1ccc(NC(=O)C2CCCN2Sc2ccccc2[N+](=O)[O-])c(C)c1 (configuration not stated)	0.0	6.0*	4.8	13.8	0.7	9.5
CC(C(=O)c1ccc(Cl)cc1Cl)n1c[n+](N)cn1 (configuration not stated)	0.0	5.2*	10.8	-6.0	0.8	5.5
Cc1csc(SCC(=O)Nc2ccccn2)n1	0.0	6.2*	-3.4	2.0	-0.8	-11.7
O=C(CNCCN1CCOCC1)Nc1ccc(N2CCCCCC2)cc1	-0.2	-0.2	-3.6	32.0	·	·
CNC(=S)N1CCN(c2cccc(Cl)c2)CC1	-0.2	-1.5	-3.2	0.9	·	·
Cc1ccc2nc(-c3ccc([N+](=O)[O-])cc3)oc(=O)c2c1	0.3	-1.2	2.9	6.2	·	·
Cc1ccc(-c2csc(C/C(N)=N/O)n2)cc1	-0.1	-0.3	-38.2	16.9	·	·
Nc1nc(Nc2ccc(-n3ccnc3)cc2)cc(Nc2ccc3c(c2)OCO3)n1	0.1	0.4	-21.8	2.4	·	·
CCC(=O)Nc1nnc(SCC(=O)Nc2cccc(Cl)c2)s1	0.8	8.8*	1.4	13.9	-1.1	-10.9
O=C(Oc1ccccc1[N+](=O)[O-])c1ccccc1Cl	-0.3	10.2*	-3.3	10.0	0.3	-4.7
COc1ccc(CCN2C(=O)NC(NC(C)=O)(C(F)(F)F)C2=O)cc1OC (configuration not stated)	0.4	5.0*	3.3	12.4	-0.2	-9.1
COc1cc(NC(=O)c2c(C)cc3ccccn23)cc(OC)c1OC	0.1	7.3*	0.0	18.1	-0.1	-1.9
SMILES	FBW7 act	GPR151 ag	TEAD-YAP block	MITF inh	GPR151 conf act	GPR119 counter
Cc1ccc(-c2cc(C(F)(F)F)n3ncc(C(=O)NC(C)C)c3n2)cc1	-0.1	5.0*	0.6	4.9	-0.3	-4.8
Cc1nc2c(-c3ccccc3)c(C)nn2c(C)c1CCC(=O)Nc1ccccn1	-0.1	5.0*	-1.3	1.2	-0.1	2.7
COc1ccc(Cl)cc1C(=O)N(CC#N)CC#N	0.0	0.0	-1.3	1.9	·	·
CC(C)(C)c1[nH]nc2c1C(c1ccsc1)C(C#N)=C(N)O2 (configuration not stated)	-0.1	6.6*	1.8	6.7	0.6	2.4
CSc1nsc(SC)c1NC(=O)OCC1CCCO1 (configuration not stated)	0.0	6.6*	3.3	2.2	-0.3	-2.4
O=C(NCCC1CCCCN1S(=O)(=O)c1ccccc1)Nc1ccc(Cl)cc1 (configuration not stated)	-0.1	8.1*	5.6	8.1	-0.6	-10.9
CC1=CC(C)(C)N(S(=O)(=O)c2ccc(C)cc2)c2ccc(Cl)cc21	0.0	-0.1	27.3	-5.7	·	·
